Lamin A splicing = changes lamin A minigene splicing in HeLa cells. HeLa LMNA splicing GFP/RFP minigene ratio, 48 h. Potency, µM (titrated, usually from 46.1 µM), most hits filed as inhibitors. actives 0.01% (n = 200,000). AID 1487; active = well fitted inhibition curve with a large enough effect in the signal ratio, with a control signal flat, not every such curve was filed as active; inconclusive = small, poorly fitted or top-dose-only effect, or effect the other way, or a change in a side signal; the % refers to the signal ratio
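S3 HeLa cells stably expressing lamin A-EGFP splicing minigene plus DsRed2, 600 cells/well, 48 h compound exposure at 37C. Laser-scanning cytometry; analysed as GFP (500-530 nm)/RFP (575-640 nm) total intensity ratio; 0.5% DMSO vehicle.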
HPGD inh = blocks human HPGD enzyme activity; P15428; purified HPGD, NADH fluorescence kinetic, PGE2 substrate; Potency, µM, most hits filed as inhibitors; actives 4.3% (n = 150,000); AID 894
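NADH formation kinetics: reaction with 30 uM PGE2 and 1 mM NAD+ (final), 20 nM enzyme, Tris-HCl pH 8 with Tween 20, after 15 min compound preincubation at room temperature. Fluorescence change, last versus first of five reads.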
ALDH1A1 block = inhibitors of human aldehyde dehydrogenase 1A1; P00352; Purified ALDH1A1, NADH fluorescence, propionaldehyde substrate; actives 7.3% (n = 220,000); Potency, µM (titrated, usually from 75.3 µM), usual class: inhibitors
Target sequence (P00352 whole entry, looked up): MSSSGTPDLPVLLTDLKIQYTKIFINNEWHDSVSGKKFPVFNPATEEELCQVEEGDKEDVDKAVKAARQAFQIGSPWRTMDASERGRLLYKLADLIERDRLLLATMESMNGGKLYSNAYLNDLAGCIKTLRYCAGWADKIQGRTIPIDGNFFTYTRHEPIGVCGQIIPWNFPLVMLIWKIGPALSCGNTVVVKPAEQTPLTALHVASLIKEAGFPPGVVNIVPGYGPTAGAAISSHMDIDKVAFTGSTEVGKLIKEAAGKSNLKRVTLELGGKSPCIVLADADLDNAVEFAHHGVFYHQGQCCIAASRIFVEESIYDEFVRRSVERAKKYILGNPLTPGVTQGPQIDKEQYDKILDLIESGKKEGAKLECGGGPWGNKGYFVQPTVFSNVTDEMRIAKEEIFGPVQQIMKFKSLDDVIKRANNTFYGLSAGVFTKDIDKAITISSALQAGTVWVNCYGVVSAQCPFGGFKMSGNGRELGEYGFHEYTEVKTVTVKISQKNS
PNC inhibitor = blocks assembly of the perinucleolar compartment. actives 3.1% (n = 140,000). AID 2417. activity change (PNC), negative = inhibition, % at 10 µM. PC3M PTB-GFP, PNC prevalence imaging, 16 h; stronger effect = lower value;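 active = readout at or below -70, meaning at least 70% loss of cells showing the perinucleolar compartment, a nuclear body marking cancer cells; inconclusive = readout between -30 and a set limit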
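PC3M cells stably expressing PTB-GFP, 750–1000 cells/well, treated 16 h at 37 °C with compound (23 nl of library stock), in duplicate. After paraformaldehyde fixation and Hoechst stain, imaged at 20x; PNC prevalence scored by image analysis.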
ALOX12 inhib = 12-hLO (ALOX12) enzyme inhibition; P18054; purified 12-hLO, xylenol orange hydroperoxide absorbance; Potency, µM (titrated, usually from 57.1 µM), usual class: inhibitors; actives 0.12% (n = 150,000); AID 1452; active = well fitted inhibition curve with a large enough effect; inconclusive = small, poorly fitted or top-dose-only effect; also: nearly all actives have a fitted effect of over 55% in size
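Hydroperoxide output read as Fe(III)-xylenol orange absorbance, 573-to-405 nm ratio, after 30 min reaction with 40 uM arachidonic acid. Enzyme: 150 nM purified human 12hLO, 15 min compound preincubation; 25 mM Hepes pH 7.0, room temperature.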
Numbers stand for hits; 0 = inactive; ? = inconclusive; - = no result given; [ ] = another dose, or the depositor's remark. Hits are enriched below; roughly 10% of the tested compounds scored in any of these assays. Unless noted, calls follow the shape of the dose curve; as a rule, active = well fitted inhibition curve with a large enough effect (not every such curve was filed as active); inconclusive = small, poorly fitted or top-dose-only effect, or another doubt; inactive = no such curve, though single readings can be large or run the other way.

SMILES	Lamin A splicing	HPGD inh	ALDH1A1 block	PNC inhibitor	ALOX12 inhib
C=CCn1c(SCC(=O)Nc2sccc2C(N)=O)nc2sc(CC)cc2c1=O	?	0	?	0	0
CC(=O)N1CCN(c2ccc(NC(=O)c3ccc(C(C)(C)C)cc3)cc2)CC1	0	0	0	?	0
N#Cc1ccc(CN2CCC3(CC2)CCN(C(=O)c2cnccn2)CC3)cc1	-	0	0	-	0
O=c1c2ccccc2n2c(-c3ccc(F)cc3)nnc2n1Cc1ccccc1	0	0	?	-102	0
Cc1ccc(C(=O)NCC(c2ccco2)S(=O)(=O)c2cccs2)cc1C (stereo unspecified)	0	-	-	-	-
CCOc1ccc(-c2c(C)nn3c(C)c(C(=O)NCCc4ccc(C)cc4)cnc23)cc1OCC	0	-	-	-	-
S=c1ccss1	?	6.3µM	2.2µM	-	0
CCOP(=O)(OCC)c1nc(-c2ccc(Cl)cc2Cl)oc1N1CCOCC1	?	-	0	-	-
Cc1noc(-c2ccc(-c3noc(-c4cccc(Cl)c4)n3)cc2)n1	0	-	-	-	-
CC1(C)CC(=O)C(C=Nc2ccc(O)c(N=CC3=C(O)CC(C)(C)CC3=O)c2)=C(O)C1	-	-	1.12µM	-	-
O=C(NNC(=S)Nc1ccc(Cl)cc1Cl)C1CC1	0	0	?	0	0
CCOC(=O)c1c(N)sc(C(N)=O)c1C	0	?	25µM	0	0
O=C(COc1ccc(Br)cc1Cl)NC(=S)N1CCc2ccccc21	?	?	?	0	0
COc1ccc(C(CC(=O)Nc2ccc(OC)c(OC)c2)N2Cc3ccccc3C2=O)cc1 (stereo unspecified)	0	-	-	-	-
C[C@@H](O)CCC[C@H](O)/C=C/[C@@H]1[C@@H](C/C=C\CCCC(=O)O)[C@@H](O)C[C@H]1O	-	0	0	-	0
CC1CCN(C(=O)/C=C/c2ccc(C(C)(C)C)cc2)CC1	?	15.8µM	0	0	0
CC(C(=O)Nc1ccccn1)N1C(=O)C2C3C=CC(C3)C2C1=O (stereo unspecified)	0	-	25.1µM	0	0
CN(C)Cc1ccccc1-c1cncnc1NC1CC1	0	0	0	-	0
Nc1ccc2c(c1)C(=O)c1ccccc1C2=O	-	0	?	-	0
COc1ccc(-c2cc(C(=O)Nc3c(C(=O)c4ccc(C)cc4)oc4ccccc34)no2)cc1	0	-	-	-	-
COc1cc(/C=C2/NC(=O)N(Cc3ccccc3F)C2=O)ccc1Oc1ccc([N+](=O)[O-])cn1	?	0	0.224µM	0	0
COc1cc(/C=C2\C(=O)ON=C2c2ccccc2)cc(OC)c1OC	0	14.1µM	?	?	0
N#Cc1c(-c2ccccc2)nc(-c2ccccc2)[nH]c1=O	0	2µM	?	?	0
Cc1cccc(NC(=O)c2c(C)oc3ncnc(N4CCCCC4)c23)c1C	0	-	-	-	-
Cc1cccc(N(C)S(=O)(=O)c2nnc(NC(=O)C3CCCCC3)s2)c1	0	-	-	-	-
SMILES	Lamin A splicing	HPGD inh	ALDH1A1 block	PNC inhibitor	ALOX12 inhib
CCn1c(C)nc2cc(C(=O)NNC(=S)Nc3ccccc3)ccc21	0	-	0	-	-
COc1ccccc1N1CCN(C(=O)c2cc(-c3ccco3)on2)CC1	0	0	?	?	0
CCCn1ccc2c(OCC(=O)NCc3ccccc3Cl)cccc2c1=O	0	-	-	-	-
CC1CCCCN1CC(=O)Nc1ccc(Oc2ccccc2)cc1 (stereo unspecified)	0	?	0	0	0
Oc1ccc(/C=N/n2cnn(Cc3ccccc3Cl)c2=S)c(O)c1	0	20µM	20µM	0	0
CCOC(=O)c1c(NC(=O)CSc2nnc(-c3ccccc3C)n2C)sc(C(C)=O)c1C	0	?	25µM	0	0
Clc1ccc(OCCCn2cncn2)cc1Cl	0	0	11µM	0	0
Cc1ccccc1-n1nnnc1SCC(=O)Nc1ccc(S(=O)(=O)N2CCCC2)cc1	?	0	4µM	?	0
CCCCc1nn2c(=O)cc(COC(=O)CNC(=O)c3ccccc3C)nc2s1	0	-	-	-	-
CCc1ccc(NC(=O)C2(c3cccs3)CCOCC2)cc1	0	-	-	-	-
Cn1cc(S(=O)(=O)N2CCCCCC2)cc1C(=O)Nc1ccc(Cl)c(C(F)(F)F)c1	0	-	-	-	-
COc1ccc(C)cc1Nc1cc(C)nc2nc(C)nn12	?	1.4µM	0	0	0
Cc1c(C(=O)NNC(=S)Nc2cccc(Cl)c2)nnn1-c1ccccc1	?	0	11.2µM	0	0
Cc1ccc([C@@]2(C)CC/C(=N/N=C3\CC[C@](C)(c4ccc(C)c(C)c4)c4cc(C)c(C)cc43)c3cc(C)c(C)cc32)cc1C	-	0	0[13.5 µM]	-	0[11.4 µM]
O=C(COc1ccc(-c2ccccc2)cc1)N1CCCC1	?	-	13µM	-	-
Cc1ccccc1OCC(=O)NNC=O	0	-	0	-	-
Cc1ccc(CNC(=O)c2c3c(nc4ccccc24)C(=O)N(C2CCCCC2)C3)cc1	0	-	-	-	-
COc1ccc(N2C(=O)CC(Sc3ncn[nH]3)C2=O)c(OC)c1 (stereo unspecified)	0	-	14.1µM	0	0
CC1CCN(S(=O)(=O)c2cc(C(=O)N3CCN(c4ccccc4F)CC3)n(C)c2)CC1	0	-	-	-	-
CC(C)C[C@@H](CC(=O)N[C@H](CC(=O)N[C@@H]1CCCC[C@H]1C(=O)N[C@H](CC(=O)N[C@@H](CCC(=O)O)CC(=O)O)Cc1ccccc1)C(C)C)NC(=O)[C@@H]1CCCC[C@H]1N	-	0	0	-	0
OCC1OC([S-])[C@H](O)C(O)C1O.[Au+] (stereo partly specified)	-	0	?	-	0
O=C(COc1ccc(Br)cc1Br)NC(=S)N1CCCc2ccccc21	0	0	11µM	0	0
O=C(Nc1ccccc1C(=O)OCc1cc(=O)n2nc(C3CC3)sc2n1)c1cccc(Cl)c1	0	-	-	-	-
O=C(O)C1CC(=O)n2c(nc3ccccc32)S1 (stereo unspecified)	0	0	25µM	0	0
CCn1c2ccccc2c2cc(N=C3SC(CC(=O)Nc4ccccc4OC)C(=O)N3C)ccc21 (stereo unspecified)	0	0	0	0	0
Cc1cccc(N2CCN(S(=O)(=O)c3ccc(F)c(C(=O)Nc4ccc(C(C)C)cc4)c3)CC2)c1C	0	-	-	-	-
COC(=O)c1c(NC(=O)CN2CCC3(O)CCCCC3C2c2ccc(F)cc2)sc(C)c1C (stereo unspecified)	?	0	25µM	0	0
COc1cccc(N2C(=O)C3CCCN3C2c2ccc(N(C)C)cc2)c1 (stereo unspecified)	0	0	1µM	0	0
